Assay results from PubChem BioAssay (NCATS).
Values joined by “and” are separate entries in the source; they are usually repeats but may differ in a detail not shown here. Equal entries are not always repeated. Results filed as inconclusive are left out. Where a call stands in place of a potency, no number is given. Some structures have more than one record in an assay (separate samples or runs), and their calls can disagree. Active and inactive are the calls of the source. Calls come from the whole dose curve; as a rule, active = well fitted curve in the direction sought with a large enough effect; inconclusive = small, poorly fitted or top-dose-only effect, or another doubt; inactive = no such curve, though single readings can be large; an effect the other way counts as inactive or inconclusive.

Key:
[1] = Viability qHTS for spleen associated tyrosine kinase inhibitor (SYKi) naive MV4-11 cells (AID 1963823); note: nearly all actives have a fitted effect of over 40% in size; note: potency is the fitted concentration of half-maximal effect
In short: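 qHTS, SYK inhibitor-naive MV4-11; 500 cells/well; 72 hr compound exposure, 37 C; CellTiter-Glo added, 10 min RT; luminescence read.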

[2] = Viability qHTS for spleen associated tyrosine kinase inhibitor (SYKi) drug resistant MV4-11 cells (AID 1963824); note: nearly all actives have a fitted effect of over 35% in size; note: potency is the fitted concentration of half-maximal effect
In short: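 SYK inhibitor-resistant MV4-11 AML cells, 500 per well, added to predispensed compounds and incubated 72 hr at 37 C, 5% CO2. Viability measured by CellTiter-Glo luminescence after 10 min at room temperature.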

[3] = Quantitative highthroughput screen to assess conditional lethalithy of NOMO1 cells grown in Human Plasma-Like Medium with dialyzed fetal bovine serum (HPLM+ds) (AID 1963878); note: nearly all actives have a fitted effect of over 35% in size; note: potency is the fitted concentration of half-maximal effect
In short: (§1)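 Each medium arm—HPLM with 10% dialyzed FBS, or RPMI1640 with 5 mM glucose and 10% untreated or dialyzed FBS—was screened against an 11-point, 3-fold compound titration for 48 h at 37 °C, with CellTiter-Glo luminescence as endpoint.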

[4] = Quantitative highthroughput screen to assess conditional lethalithy of P12 Ichikawa cells grown in RPMI1640 with dialyzed fetal bovine serum (RPMI+ds) (AID 1963880); settings: Potency: P12-Ichikawa viability; note: nearly all actives have a fitted effect of over 35% in size
In short: as §1

[5] = Quantitative highthroughput screen to assess conditional lethalithy of P12 Ichikawa cells grown in RPMI1640 with untreated serum (RPMI+s) (AID 1963881); settings: Potency: viability; note: nearly all actives have a fitted effect of over 35% in size; note: potency is the fitted concentration of half-maximal effect; for Viability: series mostly up to about 46 µM
In short: as §1

[6] = Quantitative highthroughput screen to assess conditional lethalithy of SEM cells grown in RPMI1640 with unreated serum (RPMI+s) (AID 1963883); note: nearly all actives have a fitted effect of over 35% in size; note: potency is the fitted concentration of half-maximal effect
In short: as §1

[7] = Cellular viability qHTS for adrenocortical cancer (ACC) cell line NCI-H295R (AID 1963990); note: nearly all actives have a fitted effect of over 60% in size; note: potency is the fitted concentration of half-maximal effect
In short: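 Viability of NCI-H295R after 48 h of treatment (final up to 46 uM) measured through cellular ATP luminescence.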

[8] = Quantitative highthroughput screen to assess conditional lethalithy of NOMO1 cells grown in RPMI1640 with dialyzed fetal bovine serum (RPMI+ds) (AID 1963877); note: nearly all actives have a fitted effect of over 30% in size; note: potency is the fitted concentration of half-maximal effect; for Viability: series mostly up to about 46 µM
In short: as §1

[9] = Cellular viability qHTS for adrenocortical cancer (ACC) cell line SW-13 (AID 1963989); settings: SW-13 ACC cells viability, CellTiter-Glo, 48 h; activity (max response): stronger effect = lower value; note: nearly all actives have a fitted effect of over 65% in size; note: potency is the fitted concentration of half-maximal effect;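 for activity (max response): cells grown in serum-free medium with ITS supplement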
In short: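 Here, serum-free SW-13 cultures were dosed up to 46 uM. Following 48 h, ATP-dependent luminescence (CellTiter-Glo) reported viable cells, and logistic modeling produced IC50 values.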

[10] = Quantitative highthroughput screen to assess conditional lethalithy of SEM cells grown in Human Plasma-Like Medium with dialyzed fetal bovine serum (HPLM+ds) (AID 1963882); note: nearly all actives have a fitted effect of over 35% in size; note: potency is the fitted concentration of half-maximal effect; for Viability: series mostly up to about 46 µM
In short: as §1

[11] = Quantitative highthroughput screen to assess conditional lethalithy of P12 Ichikawa cells grown in Human Plasma-Like Medium with dialyzed fetal bovine serum (HPLM+ds) (AID 1963879); settings: Potency: viability
In short: as §1

[12] = Quantitative highthroughput screen to assess conditional lethalithy of SEM cells grown in RPMI1640 with dialyzed fetal bovine serum (RPMI+ds) (AID 1963884)
In short: as §1

[13] = Quantitative highthroughput screen to assess conditional lethalithy of NOMO1 cells grown in RPMI1640 with untreated serum (RPMI+s) (AID 1963876); note: nearly all actives have a fitted effect of over 35% in size
In short: as §1

Row | SMILES | Potency [1] | Potency [2] | Potency [3] | Potency [4] | Potency [5] | Potency [6] | Potency [7] | Potency [8] | activity (max response) [9] | Potency [10] | Potency [11] | Potency [12] | Potency [13] | Potency [9]
1 | C[C@]12CC[C@@H]3c4ccc(OC(=O)N(CCCl)CCCl)cc4CC[C@H]3[C@@H]1CC[C@@H]2OP(=O)(O)O | inactive | inactive | 18.7 µM (active) | inactive | inactive | 14.8 µM (active) | inactive | – | – | – | – | – | – | –
2 | C#CCN(C)[C@H](C)Cc1ccccc1 | inactive | inactive | – | – | inactive | – | inactive | inactive | 4.66% (inactive) and -4.85% (inactive) | – | – | – | – | –
3 | O=P1(NCCCl)OCCCN1CCCl (stereo not given) | inactive | inactive | – | inactive | inactive | – | inactive | inactive | 17.4% (inactive) and 1.23% (inactive) | 18.7 µM (active) | – | – | – | –
4 | CN1C(=O)CCS(=O)(=O)C1c1ccc(Cl)cc1 (stereo not given) | inactive | inactive | – | – | – | – | inactive | – | 1.09% (inactive) and -1.33% (inactive) | inactive | inactive | inactive | – | –
5 | NCC1(CC(=O)O)CCCCC1 | inactive | inactive | – | – | inactive | – | inactive | inactive | 12.5% (inactive) and -5.41% (inactive) | inactive | – | inactive | – | –
6 | O=S(=O)(F)Cc1ccccc1 | inactive | inactive | – | inactive | inactive | inactive | inactive | inactive | 2.11% (inactive) | inactive | inactive | inactive | inactive | –
7 | COC(=O)[C@@H](N)CCCN=C(N)N[N+](=O)[O-] | inactive | inactive | – | – | inactive | – | inactive | inactive | 6.1% (inactive) | inactive | inactive | inactive | – | –
8 | CC(C)c1cccc(C(C)C)c1O | inactive | inactive | inactive | inactive | – | – | inactive and 23.1 µM (active) | – | 18.8% (inactive) and -6.92% (inactive) | inactive | inactive | inactive | – | –
9 | O=C(O)c1nn(Cc2ccc(Cl)cc2Cl)c2ccccc12 | inactive | inactive | – | – | inactive | – | inactive | inactive | 8.06% (inactive) and -12.7% (inactive) | inactive | inactive | inactive | – | –
10 | Fc1ccc(C(OCCN2CCN(CCCc3ccccc3)CC2)c2ccc(F)cc2)cc1 | 5.96 µM (active) and 6.61 µM (active) | 6.68 µM (active) and 6.61 µM (active) | – | – | – | – | 4.61 µM (active) and 11.2 µM (active) | 20.9 µM (active) | – | – | – | – | – | –
11 | CN[C@@H]1Cc2cccc3[nH]c(=O)n(c23)C1 | inactive | inactive | inactive | inactive | inactive | inactive | inactive | inactive | -9.99% (inactive) | – | inactive | inactive | – | –
12 | COc1ccc(C(=O)c2c(C)n(CCN3CCOCC3)c3ccccc23)cc1 | 26.6 µM (active) | 16.6 µM (active) | – | inactive | inactive | – | 14.6 µM (active) | – | – | inactive | – | inactive | – | –
13 | Cc1cccc(C)c1NC(=O)CN1CCCC1=O | inactive | inactive | – | – | – | – | inactive | inactive | -5.06% (inactive) and 4.95% (inactive) | inactive | inactive | inactive | inactive | –
14 | CCOc1ccccc1-n1c(C(C)N2CCN(C(=O)COc3ccc(Cl)cc3)CC2)nc2ccccc2c1=O (stereo not given) | 920 nM (active) and 742 nM (active) | 1.46 µM (active) and 1.32 µM (active) | – | – | 1.48 µM (active) | – | 0.891 µM (active) | – | – | – | – | – | – | –
15 | COc1ccc(N(C(=O)Oc2c(C)cccc2C)c2ccnc(Nc3ccc(N4CCN(C)CC4)cc3)n2)c(OC)c1 | 1.48 µM (active) | 1.16 µM (active) and 2.35 µM (active) | – | – | – | – | 12.6 µM (active) | inactive | – | – | inactive | – | – | 8.91 µM (active)
16 | Cn1c(CCCC(=O)O)nc2cc(N(CCCl)CCCl)ccc21 | inactive and 11.8 µM (active) | inactive and 11.8 µM (active) | inactive | – | – | – | inactive | inactive | 2.81% (inactive) and -9.72% (inactive) | – | – | – | – | –
17 | CNCC(O)c1ccc(O)cc1 (stereo not given) | inactive | inactive | inactive | – | inactive | inactive | inactive | inactive | -3.15% (inactive) and -7.74% (inactive) | – | – | inactive | – | –
18 | CC(NC(C)(C)C)C(=O)c1cccc(Cl)c1 (stereo not given) | inactive | inactive | – | inactive | inactive | – | inactive | inactive | 8.14% (inactive) and 1.12% (inactive) | – | inactive | – | inactive | –
